# Measured values taken from PubChem BioAssay (NCI).
# Where “and” joins values, the source holds several entries; their conditions need not be identical. Identical values can stand only once. The panel holds about 83,000 compounds, 20% with a hit somewhere; the sample as a whole holds those more often.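 Activity criterion: percent growth below 10, measured after cells in 96-well plates were exposed to a single compound concentration for 48 hours.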 Calls of active or inactive are those of the source.
# How the values were obtained:
# Assay in all cases: NCI-60 one-dose screen, 48 h (100 = growth as untreated, 0 = no growth, -100 = all killed)
# HCT-15 colon = conditions: 10 µM
# HT29 colon = conditions: 10 µM
# SNB-75 CNS = conditions: 10 µM
# SNB-19 CNS = conditions: 10 µM
# U251 CNS = conditions: 10 µM
# PC-3 prostate = conditions: 10 µM
# SK-MEL-5 melanoma = conditions: 10 µM
# UACC-62 melanoma = conditions: 10 µM unless noted
# LOX IMVI melanoma = conditions: 10 µM
# SK-MEL-28 melanoma = conditions: 10 µM
SMILES,growth (HCT-15 colon),growth (HT29 colon),growth (SNB-75 CNS),growth (SNB-19 CNS),growth (U251 CNS),growth (PC-3 prostate),growth (SK-MEL-5 melanoma),growth (UACC-62 melanoma),growth (LOX IMVI melanoma),growth (SK-MEL-28 melanoma)
C/C(=C\c1ccc(Cl)c(Cl)c1)[N+](=O)[O-],-66.8% (active) and 101% (inactive),-52.3% (active) and 102% (inactive),90.3% (inactive),87.4% (inactive) and 103% (inactive),-23.9% (active) and 87.8% (inactive),-35% (active) and 85.2% (inactive),84.5% (inactive) and 101% (inactive),13.5% (inactive) and 92.4% (inactive),-75.1% (active) and 90.1% (inactive),-24.5% (active) and 103% (inactive)
O=C(O)c1cc(Cc2ccc(O)c(C(=O)O)c2)ccc1O (tested in a mixture with another compound),49.4% (inactive),25% (inactive),51.2% (inactive),85.6% (inactive),70.4% (inactive),-31.5% (active),71.3% (inactive),69.5% (inactive),-47.3% (active),84.6% (inactive)
COC(C(=O)C(O)C(C)O)C1Cc2cc3cc(OC4CC(OC(C)=O)C(OC5CC(O)C(OC)C(C)O5)C(C)O4)cc(O)c3c(O)c2C(=O)C1OC1CC(OC2CC(OC3CC(C)(O)C(OC(=O)C(C)C)C(C)O3)C(O)C(C)O2)C(O)C(C)O1 (configuration not stated),25.1% (inactive),-2.06% (active),-74% (active),-4.78% (active),8.24% (active),1.13% (active),-97.3% (active),-97% (active),1.99% (active),–
COC(=O)C1C(O)C(C)C(O)C(C)/C=C\C=C(C)C(=O)Nc2c(C)c(OC(C)=O)c3c(c2O)C(=O)C(C)=C2OCOC(=C23)C(C)=CC(C)(O)C(O)C(C)C1O (configuration not stated),43.8% (inactive),90.3% (inactive),32.4% (inactive),99.1% (inactive),45.9% (inactive),48.8% (inactive),99% (inactive),97.4% (inactive),78.7% (inactive),–
NC(Cc1ccccc1)c1ccccc1 (configuration not stated),110% (inactive) and 97.8% (inactive),106% (inactive) and 95.1% (inactive),93.9% (inactive) and 84.8% (inactive),105% (inactive) and 99.7% (inactive),103% (inactive) and 102% (inactive),84.8% (inactive) and 90% (inactive),94.1% (inactive) and 100% (inactive),99.8% (inactive) and 91.6% (inactive),92.2% (inactive) and 97.5% (inactive),101% (inactive) and 110% (inactive)
C=C1C(=O)O[C@@H]2C[C@@H](C)[C@@H]3C=CC(=O)[C@@]3(C)[C@@H](O)[C@H]12,-83.7% (active),-66% (active),-94.8% (active),-63.7% (active),-100% (active),-62% (active),-93.5% (active),-61.4% (active),-97% (active),–
C/C1=C\[C@H](C)C[C@H](C)OC(=O)C[C@H](c2ccc(O)cc2)NC(=O)[C@@H](Cc2c(Br)[nH]c3ccccc23)N(C)C(=O)[C@H](C)NC(=O)[C@@H](C)C1,-38.1% (active),-33.5% (active),-76.4% (active),-21.9% (active),-50.6% (active),-59.6% (active),-74.5% (active),-1.83% (active),-32.7% (active),–
CC(Cc1ccc2c(c1)OCO2)NN (configuration not stated),102% (inactive),98.7% (inactive),90.6% (inactive),105% (inactive),88.9% (inactive),76.3% (inactive),93.6% (inactive),95.6% (inactive),92.2% (inactive),105% (inactive)
Cc1cc([N+](=O)[O-])c2ccccc2[n+]1[O-],-25.7% (active) and -13.2% (active),-24.6% (active) and -48.6% (active),-63.6% (active) and -53.8% (active),-4.83% (active) and -14.1% (active),-12.7% (active) and -32.2% (active),-10.8% (active) and -56% (active),-84% (active) and -58.2% (active),-55.5% (active) and -86.3% (active),7.14% (active) and -48.7% (active),41.8% (inactive) and 15.2% (inactive)
C=NCC#N,94.2% (inactive) and 107% (inactive),83.6% (inactive) and 103% (inactive),91.4% (inactive) and 88.2% (inactive),102% (inactive) and 108% (inactive),102% (inactive) and 107% (inactive),96.3% (inactive) and 122% (inactive),106% (inactive) and 102% (inactive),107% (inactive) and 104% (inactive),102% (inactive) and 111% (inactive),123% (inactive) and 108% (inactive)
COc1cc(/C=C\[N+](=O)[O-])ccc1O,-12% (active) and 75.9% (inactive),32.3% (inactive) and 90.3% (inactive),93.6% (inactive) and 96.7% (inactive),82.6% (inactive) and 81.2% (inactive),50.1% (inactive) and 64.1% (inactive),97.6% (inactive) and 90.3% (inactive),77% (inactive) and 79.3% (inactive),61.1% (inactive) and 80.2% (inactive),-66.1% (active) and 46.7% (inactive),55.8% (inactive) and 97.3% (inactive)
CC/C(=C/c1ccc(OC)cc1OC)[N+](=O)[O-],-35.9% (active),-1.29% (active),44.9% (inactive),41.6% (inactive),43.5% (inactive),50% (inactive),38.1% (inactive),-36.2% (active),-85.1% (active),2.66% (active)
S=C=NCCc1ccccc1,51.7% (inactive),31.9% (inactive),54.2% (inactive),54.3% (inactive),46.5% (inactive),64.2% (inactive),-28.2% (active),55% (inactive),32.2% (inactive),–
CCOP(=O)(OCC)C(O)c1ccccc1Cl (configuration not stated),88.8% (inactive),105% (inactive),98.5% (inactive),105% (inactive),99.5% (inactive),98.3% (inactive),103% (inactive),108% (inactive),97.9% (inactive),114% (inactive)
COc1ccccc1/C=C/[N+](=O)[O-],42.3% (inactive),39.5% (inactive),69.4% (inactive),86.9% (inactive),50.3% (inactive),64.1% (inactive),83.4% (inactive),73% (inactive),37.4% (inactive),79.4% (inactive)
ClCc1ccc2ccccc2n1,103% (inactive),94.1% (inactive),81.8% (inactive),103% (inactive),103% (inactive),92.1% (inactive),91% (inactive),74.9% (inactive),80.5% (inactive),110% (inactive)
CC12OOC(c3ccccc31)c1c2ccc2ccccc12 (configuration not stated),-93.2% (active),-81.3% (active),-20.4% (active),64.8% (inactive),50.3% (inactive),-74.4% (active),61.7% (inactive),59.6% (inactive),-91.2% (active),–
O=[N+]([O-])c1cc[n+]([O-])c2ccccc12,-23.1% (active),-31.4% (active),-82.2% (active),-17.6% (active),-26.3% (active),-10.8% (active),-92.5% (active),-85.2% (active),-73.7% (active),-86.9% (active)
CC[C@@H](C)[C@@H]1NC(=O)C(NC(=O)C(CC(C)C)N(C)C(=O)C2CCCN2C(=O)C(C)O)C(C)OC(=O)C(Cc2ccc(OC)cc2)N(C)C(=O)C2CCCN2C(=O)C(CC(C)C)NC(=O)C(C)C(=O)C(C(C)C)OC(=O)C[C@H]1O (some centres not stated),-32.7% (active),-53.2% (active),-95.7% (active),-44% (active),-43.8% (active),-37.2% (active),-98.1% (active),-68.9% (active),-70.2% (active),–
Oc1ccccc1-c1ccccc1,104% (inactive) and 94.6% (inactive),97% (inactive) and 98.8% (inactive),97.4% (inactive) and 79.2% (inactive),101% (inactive) and 93.4% (inactive),99% (inactive) and 98.1% (inactive),94.4% (inactive) and 98.6% (inactive),102% (inactive) and 97.7% (inactive),98.5% (inactive) and 96% (inactive),92.3% (inactive) and 108% (inactive),112% (inactive) and 102% (inactive)
CC(C)C1(NC(=O)C2CC3c4cccc5[nH]cc(c45)CC3N(C)C2)OC2(O)C3CCCN3C(=O)C(Cc3ccccc3)N2C1=O (configuration not stated),89.3% (inactive),101% (inactive),-1.61% (active),102% (inactive),98.8% (inactive),81.1% (inactive),89.8% (inactive),86.4% (inactive),91% (inactive),–
COc1cc([C@@H]2c3cc4c(c(O)c3C[C@H]3COC(=O)[C@@H]32)OCO4)cc(OC)c1OC,10.2% (inactive),12.9% (inactive),24% (inactive),7.28% (active),23.8% (inactive),-0.628% (active),-42.8% (active),64.3% (inactive),19.9% (inactive),54.3% (inactive)
O=[N+]([O-])c1ccc(N2CCOCC2)c2c1no[n+]2[O-],-19.3% (active),-29.3% (active),-15.5% (active),28.8% (inactive),2.99% (active),10.9% (inactive),25.4% (inactive),-24.9% (active),-14.3% (active),49.3% (inactive)
Cn1c(O)c(N=O)c(=O)n(C)c1=O,104% (inactive) and 111% (inactive),117% (inactive) and 114% (inactive),99.3% (inactive) and 95.2% (inactive),107% (inactive) and 98.5% (inactive),94.6% (inactive) and 109% (inactive),101% (inactive) and 95.1% (inactive),100% (inactive) and 98.1% (inactive),99.7% (inactive) and 93.3% (inactive),91.4% (inactive) and 94.4% (inactive),113% (inactive) and 107% (inactive)
